Screening results from PubChem.
Rows were chosen to be rich in hits. Some 19% of all compounds tested hit in one or more screens of this group.
TDP1 cell noCPT – qHTS for Inhibitors of human tyrosyl-DNA phosphodiesterase 1 (TDP1): qHTS in cells in absence of CPT | DT40 Tdp1-/- hTDP1 cells, no CPT, ATP luminescence, 48 h | Potency, µM (doses to about 46.2 µM), for the others: at the top dose activity change, negative = growth inhibition, actives largely listed as inhibitors | 15% of 420,000 active | AID 686978, 2013; also: potency is read from the fitted curve at half-maximal effect; nearly all actives have a fitted effect of over 55% in size
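No-CPT arm: Tdp1-/-;hTDP1 DT40 cells (400/well) plus compounds, incubated ≥48 hr at 37 °C. Readout CellTiter-Glo luminescence.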
TDP1 cell CPT – growth inhibition of DT40 Tdp1-/-;hTDP1 cells with camptothecin (screen for TDP1 inhibitors). 12% of 420,000 active. Potency, µM (titrated, usually from 46.2 µM), for the others: at the top dose activity change, negative = growth inhibition, actives largely listed as inhibitors. chicken DT40 Tdp1-/-;hTDP1 cells + 20 nM CPT, ATP luminescence, 48 h. AID 686979; also: potency is read from the fitted curve at half-maximal effect; nearly all actives have a fitted effect of over 55% in size
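Cell growth measured by CellTiter-Glo luminescence after a minimum 48 h, 37 C compound exposure with 20 nM CPT in Tdp1-knockout DT40 cells stably expressing hTDP1, seeded 400/well; qHTS titration format.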
IL-1B inflam inh – inhibitors of inflammasome signaling (IL-1 beta secretion). THP-1 LPS/ATP IL-1B secretion, AlphaLISA, 16 h; hits give low values. activity change, % at 57.5 µM. 4.7% of 360,000 active. AID 743279; in the data active = activity change below about -50%; inconclusive = mostly about -30% to -49%
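THP-1 cells pretreated 1 hr with compounds (up to 57.5 uM final), then stimulated with LPS (250 ng/mL final) plus ATP (1.25 mM final); secreted IL-1B measured by AlphaLISA after 16 hr, decreased signal indicating inhibition.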
HT1080-NT tox – kills 2HG-producing HT-1080-NT fibrosarcoma cells. Potency, µM (highest dose often 46.1 µM), for inactives: at the highest dose activity, negative = less viability, most hits filed as cytotoxic. HT-1080-NT fibrosarcoma viability, CellTiter-Glo ATP luminescence, 48 h. AID 686970. 1.6% of 360,000 active;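 also: NT is the 2HG producing partner of a matched IDH1 knockdown line; potency is read from the fitted curve at half-maximal effect; 0% = DMSO-treated cells and -100% = media-only wells without cells; nearly all actives have a fitted effect of over 55% in size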
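Compounds were tested in concentration-response format on HT-1080-NT cells for 48 hours at 37 degrees C. Cell viability came from CellTiter-Glo luminescence; curves were classified by r2, response magnitude and activity.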
HT1080 IDH1KD tx – HT-1080 IDH1 knockdown cell toxicity (counter line) | HT-1080 IDH1 knockdown viability, ATP luminescence, 48 h | Potency, µM (highest dose often 46.1 µM), for the others: at the highest dose activity, negative = toxicity, usual class: cytotoxic | 2% of 360,000 active;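 also: potency is read from the fitted curve at half-maximal effect; 0% = DMSO wells and -100% = cell-free medium wells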
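Luminescent ATP read-out (CellTiter-Glo, 10 min at room temperature) after 48 h compound exposure at 37 °C gave viability of IDH1-knockdown HT-1080 cells. Activity was normalised to DMSO and cell-free wells, then fitted as concentration-response curves.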
Starred values were filed as active, the others as inactive; ? = inconclusive; . = no result shown; ! = not confirmed by another sample; [ ] = another dose, or the depositor's remark. Unless noted, calls follow the shape of the dose curve; as a rule, active = well fitted curve in the direction sought with a large enough effect; inconclusive = small, poorly fitted or top-dose-only effect, or another doubt; inactive = no such curve, though single readings can be large; an effect the other way counts as inactive or inconclusive. Unless noted, % is scaled to controls: 0 for no effect and ±100 for the full control effect.

SMILES | TDP1 cell noCPT | TDP1 cell CPT | IL-1B inflam inh | HT1080-NT tox | HT1080 IDH1KD tx
C/C(=N\Nc1nc2ccccc2[nH]1)c1ccc(Cl)s1 | 23µM* | ? | -97* | ? | ?
COc1ccc(-c2[nH]ncc2CN2CCN(Cc3cccs3)CC2)c(F)c1 | ? | -10% | 26 | -5% | 0%
CN(C)c1ccc(CNCc2cccnc2)cc1 | -25% | 2% | 16 | 20% | 9%
CC(C)CCn1c(N2CCCC2)nc2c1c(=O)n(C)c(=O)n2C | 21µM* | ? | 43 | -3% | -7%
O=C(NC1CCCCC1)c1c2c(nc3ccccc13)CCC2 | -10% | 0% | -8 | -6% | -11%
Cc1cccc(OCCn2cnc(Cl)c2Cl)c1 | -16% | -28% | -52* | 7% | -7%
CC(C)CNc1ncnc2c1ncn2[C@H]1CN(CCN2CCOCC2)C[C@@H](CO)O1 | -7% | -3% | 0 | 18% | 7%
COC(=O)c1c(-c2ccc3ccccc3c2)csc1NC(=O)Cc1ccc(OC)c(OC)c1 | 13µM* | -74% | ? | -27% | -6%[9.24 µM]
C=CCn1c(CCCNC(=O)c2ccccc2OC)nc2ccccc21 | ? | ? | -22 | 8% | -5%
CCOC(=O)CSc1nc2ccccc2c(=O)n1CC1CCC(C(=O)NCc2ccco2)CC1 (configuration not stated) | 23µM* | ? | 0 | -13% | 2%
COc1ccc(CNC(=O)CN2C(=O)NC3(CCCCCCC3)C2=O)cc1 | -14% | 2% | -4 | 3% | 10%
COc1cc(N)c(Cc2nccc3cc(OC)c(OC)cc23)cc1OC | ? | ? | 18 | -5% | -10%
O=C(CSc1nc2c([nH]c3ccccc32)c(=O)n1-c1ccc(Cl)cc1)NCC1CCCO1 (configuration not stated) | -25% | -10% | . | . | .
Cc1c2c(cc3c1[nH]c1ccccc13)C=NCC2 | 23µM* | ? | -73* | -12% | ?
CCCC(C)NC(=O)CN1C(=O)c2cccc3cccc1c23 (configuration not stated) | -17% | -6% | 0 | -1% | 15%
Cn1c(=O)[nH]c(=O)c2[nH]c(CN3CCN(Cc4ccccc4)CC3)nc21 | 0% | 13% | -13 | -2% | 3%
O=C(/C=C/c1c(Cl)cccc1Cl)n1cccn1 | 16µM* | ? | -52* | ? | ?
O=[N+]([O-])c1ccc(Oc2ccc(Oc3ccc(C(F)(F)F)cn3)cc2)nc1 | 26µM* | ? | ? | -1% | -5%
Nc1cccc(C#Cc2ccc3c(c2)C(=O)/C(=C/c2ccsc2)O3)c1 | -19% | ? | 10 | -11% | -20%
Cc1ccccc1-c1nc(S(=O)(=O)c2ccccc2)c(NCCCN2CCOCC2)o1 | ? | ? | -12 | -1% | 0%
CC(C)(C)NC(=O)C(=O)NCCC1=CCCCC1 | ? | ? | -5 | 13% | 8%
O=C(c1ccco1)N1CC2(CC(c3ccc(Cl)cc3)=NO2)CN1Cc1ccc(Br)cc1 (configuration not stated) | ? | 21µM* | -17 | 6% | 9%
Cc1ccccc1OCCC(=O)Nc1cc(S(=O)(=O)N2CCOCC2)ccc1OC(C)C | ? | ? | -17 | -2% | 0%
CS(=O)(=O)N1CCC2(CCN(C(c3ccccc3)c3ccccc3)CC2)CC1 | -14% | -7% | . | . | .
OC(CN1CCN(c2ccccn2)CC1)Cn1c2ccccc2c2ccccc21 (configuration not stated) | 8.2µM* | 15µM* | -5 | -30% | ?
SMILES | TDP1 cell noCPT | TDP1 cell CPT | IL-1B inflam inh | HT1080-NT tox | HT1080 IDH1KD tx
COc1cc2c(cc1OC)C1C/C(=N\O)C(CC(C)C)CN1CC2 (configuration not stated) | 21µM* | ? | 30 | 0% | -2%
Cn1nc([N+](=O)[O-])nc1Oc1ccccc1F | -6% | -2% | -2 | 12% | -2%
Cc1ccc(C(=O)NCc2ccc3c(c2)OCO3)cc1C | ? | -13% | ? | -3% | -4%
Cc1cc(C)nc(-n2nc(C)cc2NC(=O)CN2CCc3ccccc3C2)n1 | 23µM* | 10µM* | 23 | ? | 1.6µM*
CS(=O)(=O)N1CCC(C(=O)Nc2ccc(F)c(Cl)c2)CC1 | ? | 12% | -15 | 19% | -1%
COc1ccc(-c2nc3cc(C(C)C)ccc3o2)cc1NC(=O)COc1ccc(C)cc1C | ? | 6.5µM* | . | . | .
Cc1occc1C(=O)Nc1ccc(S(N)(=O)=O)cc1 | ? | 23µM* | -2 | 0% | 7%
Cc1ccc(-c2csc(N3CCN(CCCn4c(C(F)(F)F)nc5ccccc54)CC3)n2)cc1 | 15µM* | 21µM* | 29 | ? | -8%
COc1cc(OC)c(C(=O)O/N=C(\N)c2cccc(C)c2)cc1OC | ? | 21µM* | -15 | ? | ?
O=C1c2ccccc2[C@@H]2Cc3csc[n+]3[C@H]12 | 5.2µM* | 3.7µM* | ? | -2% | 0%
O=C(CN1C(=O)COc2ccc(Cl)cc21)N1CCc2ccccc21 | -23% | -22% | -9 | 9%[9.24 µM] | -22%
CN(C)S(=O)(=O)c1ccc2nnn(OCC(=O)NC34CC5CC(CC(C5)C3)C4)c2c1 | 26µM* | ? | 13 | 1% | 1%
CCN(CC(=O)Nc1ccc(NC(C)=O)cc1)C(=O)COc1ccccc1-c1ccccc1 | -11% | -21% | -6 | -7% | -4%
CCO/C=N/Nc1nc(C(F)(F)F)nc2c1cnn2Cc1ccccc1 | -7% | ? | -6 | -19% | -17%
CN(C(=O)C1CCCN(c2ncnc3c2nc2n3CCCCC2)C1)c1ccccc1F (configuration not stated) | 12µM* | 23µM* | . | . | .
COc1ccc(OC)c(C(O)c2ncc(-c3ccc(C(F)(F)F)cc3)[nH]2)c1 (configuration not stated) | ? | ? | 24 | -16% | -9%
COc1ccc(/C=C/C(=O)N(c2ccccn2)C2CCCCC2)cc1OC | ? | 23µM* | -23 | 21% | -1%
COC(=O)c1cnn2c1C(=O)N(Cc1cccs1)CC2 | -4% | 7% | 9 | 6% | 11%
COc1cc(OC)nc(C(NC(=O)C2CCN(Cc3ccc(N(C)C)cc3)CC2)c2ccc(F)cc2)n1 (configuration not stated) | ? | ? | -6 | 1% | 0%
CN1C(=O)/C(=C\c2cc(N=Nc3ccccc3)ccc2O)SC1=S | 23µM* | 21µM* | -4 | -7% | -7%
CC(C)(C)c1ccc(OCCCNCc2ccccc2)cc1 | ? | ? | -102* | -8% | -4%
